From PubChem BioAssay AID588342 (National Center for Advancing Translational Sciences (NCATS), 2011)
The campaign covered roughly 360,000 compounds. About 25,000 (6.9%) were called active. Another 9% or so got no clear call; they are omitted. What follows is part of a selection rich in actives, with near analogues and random picks from the rest. A call without a number means that no potency is given here. Values without a mark were called inactive. The call rests on the fitted dose curve; in most records, active means well fitted inhibition curve with a large enough effect; inconclusive means small, poorly fitted or top-dose-only effect; inactive means flat fitted curve, though single readings scatter.

biological target: Luciferin 4-monooxygenase (Photinus pyralis) (UniProt P08659); test: qHTS profiling assay for firefly luciferase inhibitor/activator using purifed enzyme and Km concentrations of substrates (counterscreen for miR-21 project); conditions: purified FLuc, luminescence inhibition; series mostly up to 57.5 µM; further: nearly all actives have a fitted effect of over 55% in size
Summary of the method: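 Purified P. pyralis luciferase, 10 nM final, with Km-level 10 uM D-luciferin and 10 uM ATP in 50 mM Tris acetate pH 7.5, 10 mM Mg acetate, 0.01% Tween-20, 0.05% BSA; 6-point qHTS titration about 60 µM downward; luminescence read.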
Potency means the concentration at half of the fitted maximal effect.

Sequence of Luciferin 4-monooxygenase (Photinus pyralis) (P08659 whole entry, looked up): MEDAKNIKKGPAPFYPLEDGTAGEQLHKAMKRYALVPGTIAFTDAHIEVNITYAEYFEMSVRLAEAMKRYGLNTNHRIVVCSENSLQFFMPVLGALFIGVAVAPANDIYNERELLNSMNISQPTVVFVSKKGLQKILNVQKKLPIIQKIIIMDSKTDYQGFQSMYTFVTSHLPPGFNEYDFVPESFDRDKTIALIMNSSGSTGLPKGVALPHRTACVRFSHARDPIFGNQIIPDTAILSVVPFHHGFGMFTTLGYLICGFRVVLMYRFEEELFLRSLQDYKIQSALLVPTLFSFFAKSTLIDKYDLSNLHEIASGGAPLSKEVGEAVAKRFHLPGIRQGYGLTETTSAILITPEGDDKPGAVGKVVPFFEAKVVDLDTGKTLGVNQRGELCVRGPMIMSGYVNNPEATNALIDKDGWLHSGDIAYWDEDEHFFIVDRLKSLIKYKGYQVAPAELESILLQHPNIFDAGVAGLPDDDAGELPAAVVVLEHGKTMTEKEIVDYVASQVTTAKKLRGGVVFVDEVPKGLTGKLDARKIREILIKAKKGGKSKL

Compound | Potency | activity change, negative = inhibition
Cc1ccc2nc(SCC(=O)NC3CCCC3)[nH]c2c1 | inactive | 
COc1ccc2c(c1)C(c1cccs1)=NNC(c1cccnc1)=N2 | inactive | 
CCOC(=O)c1ccc(NC(=O)CC2C(=O)N(c3cccc(OC)c3)C(=O)N2C2CCCCC2)cc1 (configuration not stated) | inactive | 
CN(C)S(=O)(=O)c1ccc(NC(=O)COC(=O)c2n[nH]c3ccccc23)cc1 | inactive | 
Cn1nnnc1SCC(=O)N1CCN(Cc2ccccc2)CC1 | inactive | 
CCOC(=O)c1c(NC(=O)Cc2coc3ccc(CC)cc23)sc2c1CCC2 | inactive | 
Cc1ccc(C2=N/C(=C\c3ccc(OS(=O)(=O)c4ccc(C)cc4)cc3)C(=O)O2)cc1 | inactive | 
COC(=O)c1ccc(NC(=O)c2ccco2)cc1 | 15.1 µM (active) | 
COc1ccc(Cn2ccc3nc(C)c(C(=O)Nc4ccc(C)c(F)c4)cc3c2=O)cc1 | inactive | 
CCOc1ccc(C2NC(=S)NC3=C2CCc2ccccc23)cc1 (configuration not stated) | 21.3 µM (active) | 
CC1=C(c2ccc(Cl)cc2)S(=O)(=O)N=C1N1CCN(c2cc(C)ccc2C)CC1 | inactive | 
Cc1ccc(C(C[N+](=O)[O-])c2c(C)cc3ccccn23)cc1 (configuration not stated) | inactive | 
Cc1ccc(C)c(N2CCN(c3ccc4cc(S(=O)(=O)N5CCC(C)CC5)ccc4n3)CC2)c1 | inactive | 
Cc1cc(C)cc(NC(=O)CSc2ccccc2)c1 | inactive | 
Cc1ccc(S(=O)(=O)NCCC(=O)Nc2ccc(C)c(Cl)c2)cc1C | inactive | 
O=C(NCc1ccco1)c1sc2cccc(F)c2c1Cl | inactive | 
Cc1c(Cl)cccc1NC(=O)C1CCCN(C(=O)c2cnn(-c3ccccc3)c2-n2cccc2)C1 (configuration not stated) | inactive | 
COc1cccc(NC(=O)c2nn(C34CC5CC(CC(C5)C3)C4)cc2[N+](=O)[O-])c1 | inactive | 
COc1ccc2nc(Nc3nc(-c4cc5ccccc5oc4=O)cs3)sc2c1 | 0.849 µM (active) | 
COCc1c(C(=O)OCC(=O)Nc2ccc(OC(F)F)cc2)oc2ccccc12 | inactive | 
O=C(c1ccco1)N1CCN(C(=O)c2ccc(COc3ccc(F)cc3)o2)CC1 | inactive | 
Cc1oc2ccc(O)c(CN3CCC(C)CC3)c2c1C(=O)Nc1ccccc1 | inactive | 
Cc1ccc(Cl)cc1N1CCN(C(=O)C2CCC(CNS(=O)(=O)c3cccs3)CC2)CC1 (configuration not stated) | inactive | 

Compound | Potency | activity change, negative = inhibition
CCn1c(=O)c(=O)n(CC)c2cc(N3CCCCC3)c(NC(=O)c3ccc(Cl)cc3)cc21 | inactive | 
Cc1nc(N2CCCCC2)sc1C=O | inactive | 
COC(=O)c1ccc(/C=C2/C(=O)Oc3ccccc32)cc1 | 2.69 µM (active) | 
CC(C)NC(=O)C1CCC(Cn2c(=O)c3sccc3n(Cc3ccc(F)cc3)c2=O)CC1 (configuration not stated) | inactive | 
CCC(C)NC(=O)c1ccc(NC(=O)CC2SC(N3CCCCC3)=NC2=O)cc1 (configuration not stated) | inactive | 
CC(C)(C)OC(=O)N1CCC(C(=O)NNC(=O)c2ccc(Cl)cc2Cl)CC1 | inactive | 
O=C(Nc1ccc2sc3ccccc3c(=O)c2c1)c1ccccc1Cl | 2.13 µM (active) | 
Cc1cc2c(=O)n(C)c(SCC(=O)c3cc4ccccc4o3)nc2s1 |  | 4.57% [at 2.3 µM]
COc1ccc(NC(=O)NC(C)c2c(-n3cccc3)sc(C)c2C)cc1OC (configuration not stated) | inactive | 
COc1ccccc1-c1cc(C(F)(F)F)nc(S(=O)(=O)CCCC(=O)Nc2ccc(F)cc2F)n1 | inactive | 
O=C(CN1C(=O)S/C(=C\c2ccccc2F)C1=O)NCCCn1ccnc1 | inactive | 
CCOC(=O)c1cc(C(C)C)sc1NC(=O)COC(=O)c1nccnc1N | inactive | 
COc1ccc(S(=O)(=O)N2CCN(C(=O)NC3CCCCC3)CC2)cc1 | inactive | 
Cc1c(Cl)cccc1NC(=O)CCC(=O)N/N=C/c1ccco1 | inactive | 
COc1ccc2c(c1)CCc1c(C(=O)N3CCCC3)noc1-2 | 12 µM (active) | 
Cc1cnc(C(=O)OCC(=O)N2CCc3ccccc32)cn1 | inactive | 
O=C(CSCc1c(F)cccc1Cl)NCC1CCCO1 (configuration not stated) | inactive | 
CCCCCN1CC(O)=C(c2ccccc2)C1=N | inactive | 
COc1cccc(C(=O)Nc2nc3ccc(S(C)(=O)=O)cc3s2)c1 | 6.01 µM (active) | 
Cc1ccc(Nc2c(-c3ccc(C)s3)nc3ccccn23)cc1 | 13.5 µM (active) | 
CSCCC(NC(=O)c1ccco1)C(=O)NCCc1ccc(F)cc1 (configuration not stated) | inactive | 
Cc1ccc(NC(=O)COc2ccc(/C=N\NC(=O)c3cccnc3)cc2)cc1C | inactive | 
C/C(=N\NC(=O)c1nc(C)cc(C)n1)c1ccccc1 | 12 µM (active) | 

Compound | Potency | activity change, negative = inhibition
Nc1c(C(=O)O)cnn1-c1ccccc1 | inactive | 
Cc1ccc(-n2ncc3c(N4CCC(C(N)=O)CC4)ncnc32)cc1 | 12 µM (active) | 
O=C(/C=C/c1ccc(Cl)cc1Cl)c1cccnc1 | 15.1 µM (active) | 
Cn1c(CNc2nc(-c3ccccc3)cs2)nnc1SCC(=O)c1ccccc1 | inactive | 
CCC(C(=O)Nc1ccc2c(c1)OCCO2)c1ccccc1 (configuration not stated) | inactive | 
c1ccc(CNc2ncnc3[nH]ncc23)cc1 | inactive | 
Cc1cc(C)c2oc(C(=O)Nc3ccc(S(=O)(=O)N(C)c4ccccc4)cc3)cc(=O)c2c1 | inactive | 
CCn1c2ccccc2c2cc(CC(N)=O)ccc21 | inactive | 
CC(C)=C1SC(N2CCN(c3ccc(C)c(Cl)c3)CC2)=NC1=O | inactive | 
Cc1ccc(CNS(=O)(=O)CCNC(=O)c2ccccc2)cc1 | inactive | 
CCn1cc(C(=O)NCc2ccc(C)cc2)c(=O)c2cc(S(=O)(=O)N3CCc4ccccc4C3)ccc21 | inactive | 
O=C1CCCc2c1nc(-c1cccc(Cl)c1)n2O | inactive | 
COc1ccccc1NC(=O)C1=C(C)Nc2ncnn2C1c1sccc1C (configuration not stated) | inactive | 
CN(C)c1ccc(/C=C/C(=O)c2ccc(O)cc2)cc1[N+](=O)[O-] | 12 µM (active) | 
CC(=O)c1ccc(NC(=O)c2nc3nc(C)cc(C(F)F)n3n2)cc1 | inactive | 
CN1CCN(c2ccc(S(=O)(=O)Nc3ccccc3)cc2[N+](=O)[O-])CC1 | inactive | 
COc1ccc(/C(O)=C2/C(=O)C(=O)N(c3nc(C)c(C)s3)C2c2ccco2)cc1 (configuration not stated) | inactive | 
CN(C)CCCN(C(=O)c1ccc(S(=O)(=O)N2CCCCCC2)cc1)c1nc2cc3c(cc2s1)OCCO3 | inactive | 
COc1ccccc1CNC(=O)CCCCn1c(=O)c2ccccc2n(CC(=O)Nc2cc(Cl)ccc2C)c1=O | inactive | 
O=C1/C(=C/c2ccc3c(c2)OCO3)Oc2cc(OCC(=O)N3CC(O)C[C@H]3C(=O)O)ccc21 (some centres not stated) | 0.757 µM (active) | 
COc1ccc(OC)c(NC(=O)CN2CCCN(Cc3cc(C)ccc3C)S2(=O)=O)c1 | inactive | 
